High-throughput results (PubChem)
TGFb SMAD3 inh: TGF-b pathway inhibition. HepG2 CAGA-GFP TGF-b/SMAD3 reporter, GFP fluorescence, 18 h; TGF-beta stimulated, 500 pg/mL final. Potency, µM (top dose mostly 46.1 µM), for inactives: at the highest dose activity, negative = inhibition, most hits filed as inhibitors. actives 1.2% (n = 410,000). AID 588855; also: potency is read from the fitted curve at half-maximal effect; % is scaled to controls: 0 for no effect and ±100 for the full control effect; nearly all actives have a fitted effect of over 65% in size
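HEPG2 CAGA-GFP reporter cells (1000/well, DMEM with 1% FBS) received compounds, then recombinant TGF-beta at 500 pg/mL final for 18 hours at 37 degrees C. Per-cell GFP summed per well was normalised to unstimulated and stimulated DMSO controls before curve fitting.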
TDP1 cell noCPT: qHTS for Inhibitors of human tyrosyl-DNA phosphodiesterase 1 (TDP1): qHTS in cells in absence of CPT. DT40 Tdp1-/- hTDP1 cells, no CPT, ATP luminescence, 48 h. Potency, µM (doses to about 46.2 µM), for the others: at the highest dose activity change, negative = growth inhibition, most hits filed as inhibitors. actives 15% (n = 420,000). AID 686978, 2013; also: potency is read from the fitted curve at half-maximal effect; % is scaled to controls: 0 for no effect and ±100 for the full control effect; nearly all actives have a fitted effect of over 55% in size
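Compound effects on proliferation are scored in DT40 Tdp1-/-;hTDP1 cells in the absence of CPT. ATP levels (CellTiter-Glo luminescence) are recorded after a ≥48 hr, 37 °C incubation.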
TDP1 inh: TDP1 (human) enzyme inhibition | Q9NUW8 | recombinant TDP1, AlphaScreen DNA substrate cleavage | Potency, µM (series often up to 130 µM), inactives show at the top dose activity change, negative = inhibition, actives largely listed as inhibitors | actives 0.28% (n = 350,000) | AID 485290; also: potency is read from the fitted curve at half-maximal effect; % is scaled to controls: 0 for no effect and ±100 for the full control effect; nearly all actives have a fitted effect of over 40% in size
Target sequence (Q9NUW8 whole entry, looked up): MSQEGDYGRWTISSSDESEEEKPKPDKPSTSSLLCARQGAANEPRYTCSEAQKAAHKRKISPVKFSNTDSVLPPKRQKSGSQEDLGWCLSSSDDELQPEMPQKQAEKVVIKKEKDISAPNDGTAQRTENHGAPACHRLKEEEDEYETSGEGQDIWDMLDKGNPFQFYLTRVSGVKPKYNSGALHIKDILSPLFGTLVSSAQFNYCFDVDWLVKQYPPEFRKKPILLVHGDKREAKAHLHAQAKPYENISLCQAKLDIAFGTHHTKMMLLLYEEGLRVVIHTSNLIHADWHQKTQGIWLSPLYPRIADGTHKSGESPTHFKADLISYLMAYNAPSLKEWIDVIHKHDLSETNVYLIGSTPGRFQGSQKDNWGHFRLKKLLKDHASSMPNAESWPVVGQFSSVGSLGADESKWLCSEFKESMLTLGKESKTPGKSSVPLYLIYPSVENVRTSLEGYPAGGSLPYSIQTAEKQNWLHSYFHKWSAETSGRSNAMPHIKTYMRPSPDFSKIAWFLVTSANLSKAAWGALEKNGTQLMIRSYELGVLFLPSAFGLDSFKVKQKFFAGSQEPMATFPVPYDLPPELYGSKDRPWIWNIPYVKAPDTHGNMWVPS
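Steps: enzyme plus compound, 15 min RT; add biotin/phosphotyrosine-FITC oligonucleotide (15 nM final), react 5 min; add donor/acceptor beads (10 ug/ml final), 10 min; read AlphaScreen. Tdp1 at 1 nM final.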
IL1B secr inh: inhibitors of inflammasome signaling (IL-1 beta secretion); actives 4.7% (n = 360,000); activity change, % at 57.5 µM; THP-1 LPS/ATP IL-1B secretion, AlphaLISA, 16 h; active compounds read low; in the data active = activity change below about -50%; inconclusive = mostly about -30% to -49%; also: % is scaled to controls: 0 for no effect and ±100 for the full control effect
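Secreted IL-1B measured by AlphaLISA bead assay after 16 h compound exposure of THP-1 cells; compounds (final up to 57.5 uM) added 1 h before LPS (250 ng/mL) and ATP (1.25 mM) stimulation; lower signal means less secretion.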
DT40 TDP1 CPT: growth inhibition of DT40 Tdp1-/-;hTDP1 cells with camptothecin (screen for TDP1 inhibitors); chicken DT40 Tdp1-/-;hTDP1 cells + 20 nM CPT, ATP luminescence, 48 h; Potency, µM (top dose mostly 46.2 µM), inactives show top-dose activity change, negative = growth inhibition, hits mostly inhibitors; actives 12% (n = 420,000); AID 686979; also: potency is read from the fitted curve at half-maximal effect; % is scaled to controls: 0 for no effect and ±100 for the full control effect; nearly all actives have a fitted effect of over 55% in size
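Cell growth measured by CellTiter-Glo luminescence after a minimum 48 h, 37 C compound exposure with 20 nM CPT in Tdp1-knockout DT40 cells stably expressing hTDP1, seeded 400/well; qHTS titration format.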
HepG2 tox: counter-screen for TGF-b inhibitors: cytotoxicity in HepG2 cells | HepG2 CAGA-GFP viability, ATP luminescence, 18 h | Potency, µM (series often up to 46.1 µM), for the others: top-dose activity change, negative = cytotoxicity, usual class: cytotoxic | actives 0.76% (n = 410,000) | AID 588856; also: potency is read from the fitted curve at half-maximal effect
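HepG2 CAGA-GFP cells (1000/well, DMEM with 1% FBS) received compound, then TGF-beta at 500 pg/mL final, and were incubated 18 hours at 37 degrees C. Viability was read by CellTiter-Glo luminescence. Media-only wells were set as complete cell-killing and DMSO as no toxicity.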
An asterisk follows results filed as active; ? = inconclusive; · = not tested or not shown; [ ] = another dose, or the depositor's remark. Hits are enriched below; roughly 18% of the tested compounds scored in any of these assays. Unless noted, calls follow the shape of the dose curve; as a rule, active = well fitted curve in the direction sought with a large enough effect; inconclusive = small, poorly fitted or top-dose-only effect, or another doubt; inactive = no such curve, though single readings can be large; an effect the other way counts as inactive or inconclusive.

SMILES | TGFb SMAD3 inh | TDP1 cell noCPT | TDP1 inh | IL1B secr inh | DT40 TDP1 CPT | HepG2 tox
N#C[C@H]1C2OC2c2ccccc2N1C(=O)c1ccccc1 (some centres not stated) | -6% | -11% | · | -13 | -15% | -21%
CCOC(=O)c1[nH]c2c(c1C)C(=O)CC(c1ccc(F)cc1)C2 (configuration not stated) | -3% | 0.65µM* | -1% | 126 | 0.73µM* | 2%
Cc1nc(Cl)sc1C(=O)Nc1ccc(C(F)(F)F)cc1 | -19% | -8% | · | -65* | -21% | -47%
O=C(Cn1cc(SCc2ccc(F)cc2)c2ccccc21)N1CCCC1 | ? | ? | 5% | · | ? | -19%
CCN(C(=O)CSc1nc2ccccc2n1Cc1ccccc1C#N)c1ccccc1 | 1% | 13µM* | 1% | · | 15µM* | -1%
FC(F)(F)c1cc(CCN2C(=S)NC[C@@H]2CC2CCCCC2)cc(C(F)(F)F)c1 | 14µM* | ? | 4% | ? | ? | -30%
OC(C[n+]1c(Cl)ccc2ccccc21)c1ccccc1 (configuration not stated) | -3% | ? | · | · | 8.9µM* | 3%
Cc1ccc(Nc2c(-c3ccccn3)nc3ccc(C)cn23)cc1 | ? | 7.3µM* | 12% | 0 | 3.3µM* | -7%
CCCCCCCCCc1conc1C(=O)CP(=O)(OC)OC | · | ? | · | 18 | ? | ·
COc1ccc(OC)c(S(=O)(=O)n2nc(-c3ccccc3)cc2N)c1 | 1% | -25% | 4% | 10 | -30% | -21%
CCCN1CCN(C(=O)C2CCN(c3nnc(C)c4c(C)n(-c5ccc(C)cc5)nc34)CC2)CC1 | ? | ? | 0% | ? | ? | -15%
CCn1c(SCC(=O)Nc2nccs2)nnc1-c1cc2cccc(OC)c2o1 | 0% | 0% | 2% | 16 | 3% | -2%
COC(=O)c1cccnc1N1CCN(c2ccccc2F)CC1 | 7% | 1% | -6% | -3 | 1% | -3%
CNc1nc2cc([N+](=O)[O-])c([N+](=O)[O-])cc2nc1NC | 7.1µM* | 3.3µM* | 1% | 0 | 2.3µM* | -3%
CN(C)S(=O)(=O)c1ccc(Cl)c(NC(=O)CN2C(=O)NC3(CCc4ccccc43)C2=O)c1 (configuration not stated) | -15% | -22% | 0%[56.1 µM] | 0 | -17% | -51%
COC(=O)c1c(-c2cccs2)csc1NC(=O)COc1ccc(C)cc1 | 3% | ? | · | · | ? | -15%
COc1cc(C(=O)NC(=S)NCc2ccncc2)cc(OC)c1OC | 9% | 21µM* | · | -26 | ? | 8%
CC(C)n1c(N2CCN(CC(=O)NCc3cccs3)CC2)nc2ccccc21 | 2% | ? | 12% | -9 | ? | 1%
C=C(C)CSc1nc2sc3c(c2c(=O)n1C1CCCCC1)CCN(C)C3 | -21% | 6.5µM* | 0% | · | 5.8µM* | -17%
COc1cccc(NC(=O)CN(C)CC(=O)Nc2ccc(C)cc2Cl)c1 | -14% | 13µM* | -5% | -5 | ? | 18%
COc1cc(C(=O)O/N=C2/C=C(C)C(=O)C=C2C)cc(OC)c1OC | -3% | 2.1µM* | 3% | 18 | 8.2µM* | -22%
O=C(Nc1ccccc1)C1Cc2c(-c3cccc(F)c3)ccnc2O1 (configuration not stated) | 13% | ? | · | -63* | 21µM* | -6%
C=CCNc1nc2c(c(=O)n(C)c(=O)n2C)n1CC(=C)C | -3% | ? | 6% | 4 | ? | -4%
COc1ccccc1NC(=O)C(=O)NCC(c1ccc2c(c1)OCO2)N1CCN(C)CC1 (configuration not stated) | -3% | ? | 9% | · | ? | -25%
N/C(=N/OC(=O)c1ccccc1Cl)c1ncc([N+](=O)[O-])s1 | ? | 8.2µM* | · | -88* | 3.7µM* | -147%
SMILES | TGFb SMAD3 inh | TDP1 cell noCPT | TDP1 inh | IL1B secr inh | DT40 TDP1 CPT | HepG2 tox
O=C(Cn1cncn1)N/N=C/c1ccccc1O | -31% | 13µM* | 6% | 37 | 15µM* | -21%
N=c1c(-c2nc3ccccc3[nH]2)cc(C(=O)c2ccco2)nn1-c1ccccc1 | -18% | 3.3µM* | 11% | 0 | 2.6µM* | -22%
Cc1cccc(NC(=O)c2ccc(Cl)c(S(=O)(=O)N3CCCCC3)c2)n1 | -14% | ? | -3% | -12 | ? | 0%
COc1ccc(C)cc1-n1nnnc1SCC(=O)c1ccc2c(c1)OCCO2 | -24% | ? | 6% | -13 | 18µM* | -13%
CN(c1ccccc1)c1nc2ccsc2c(=O)s1 | 2% | -24% | -7% | 7 | 2% | -23%
CC(C)NC(=O)C1(C)CCN1C(=O)c1ccccc1Oc1ccccc1 (configuration not stated) | 21% | -22% | · | 0 | ? | 3%
CN1CCc2c(OCC(=O)N3CCCc4ccccc43)cccc2C1=O | 2% | 29µM* | 1% | 1 | -25% | -14%
COc1ccc([C@H]2CC(=O)C=C(c3cccc4c3Oc3ccccc3S4)C2)cc1 | -27% | ? | 1% | -1 | ? | 2%
COc1ccccc1C(=O)NC1(C(F)(F)F)NC(=O)N(CCc2ccccc2)C1=O (configuration not stated) | ? | -10% | 5% | · | -18% | -7%
CCOC(=O)c1cc(S(=O)(=O)N2CCN(c3cccc(C)c3)C(C)C2)[nH]n1 (configuration not stated) | ? | 23µM* | 2% | · | 16µM* | -24%
O=C(Nc1ccccc1C(=O)OCC(=O)c1c[nH]c2ccccc12)c1ccco1 | -1% | ? | 8% | -2 | 8.2µM* | -34%
